Compound activity from PubChem BioAssay.
DRD3 agonist = qHTS of D3 Dopamine Receptor Agonist: qHTS; D(3) dopamine receptor (Homo sapiens), P35462; D3R DiscoveRx beta-arrestin cells, luminescence, 90 min; max activation, %; 410,000 compounds, 0.58% hits; AID 652048, 2013; in the data active = max activation above about 30%
Target sequence (P35462 whole entry, looked up): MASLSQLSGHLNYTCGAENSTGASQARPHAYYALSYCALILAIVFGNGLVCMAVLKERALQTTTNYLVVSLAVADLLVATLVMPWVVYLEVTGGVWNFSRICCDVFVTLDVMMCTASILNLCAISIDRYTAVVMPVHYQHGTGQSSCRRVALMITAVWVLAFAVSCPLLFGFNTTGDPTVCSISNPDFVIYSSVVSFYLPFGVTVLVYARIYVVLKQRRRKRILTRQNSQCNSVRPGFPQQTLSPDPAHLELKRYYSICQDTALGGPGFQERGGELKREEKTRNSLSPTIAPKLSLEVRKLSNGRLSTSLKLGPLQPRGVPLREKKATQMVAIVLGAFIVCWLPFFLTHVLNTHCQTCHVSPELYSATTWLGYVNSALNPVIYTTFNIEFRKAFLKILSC
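Cells at 1500/well, incubated overnight, then treated with pinned compounds (dopamine as control) for 90 min at 37 degrees C. DiscoveRx reagent added for 30 - 60 minutes at room temperature; luminescence read.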
Nrf2 ARE act = qHTS of Nrf2 Activators | AREc32 ARE-luciferase reporter (MCF7-derived line), luminescence, 24 h | Potency, µM (series often up to 46.1 µM), hits mostly activators | 410,000 compounds, 0.31% hits; note: nearly all actives have a fitted effect of over 65% in size
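Reporter line AREc32 (ARE-Fluc), seeded overnight in OPTI-MEM with 5% FBS; compound pin-transferred, 24 hr at 37 deg C, 5% CO2; luminescent read-out.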
D3 antag = qHTS of D3 Dopamine Receptor Antagonist: qHTS. D(3) dopamine receptor (Homo sapiens), P35462. D3R cells, DiscoveRx beta-arrestin luminescence, antagonist mode; stronger effect = lower value. max response, negative = inhibition, %. 360,000 compounds, 2.5% hits; in the data active = max response below about -50%; inconclusive = no clear call, values can overlap the other calls
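Cells plated overnight at 1500 cells/well, then exposed to library compounds with dopamine controls for 90 minutes at 37 degrees C. DiscoveRx reagent added for 30–60 minutes at room temperature; luminescence read, quantitative HTS format.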
Glioma ERSR ind = qHTS for Inducers of the Endoplasmic Reticulum Stress Response (ERSR) in Human Glioma: qHTS; U87-MG GRP78 promoter luciferase reporter, 16 h; Potency, µM, usual class: activators; 420,000 compounds, 0.02% hits; AID 602332, 2012; note: series mostly up to about 76 µM; nearly all actives have a fitted effect of over 35% in size
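ERSR induction read as luciferase luminescence (Bright-Glo, 10 min at room temperature) in stably transfected human U87-MG glioma cells exposed to compounds for 16 h, using GRP78 as sensor.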
Of the large screens only hits and unclear results are named; the others gave an inactive call; ! = not confirmed by another sample. An excerpt weighted towards active compounds, which were near 3% of everything screened. Unless noted, calls come from the whole dose curve; as a rule, active = well fitted curve in the direction sought with a large enough effect; inconclusive = small, poorly fitted or top-dose-only effect, or another doubt; inactive = no such curve, though single readings can be large; an effect the other way counts as inactive or inconclusive.

Cc1ccc(CN2CCN(Cc3cnc(C)s3)CC2CCO)cc1 (centres undefined)	D3 antag -60
Cc1ccsc1/C=C/C1=NCCCN1C	D3 antag -52!
O=C(Nc1c(C(=O)N2CCC(N3CCCCC3)CC2)oc2ccccc12)c1c(F)cccc1F	DRD3 agonist 51!
OC(COc1ccccc1)CN1CCN(c2ccccc2)CC1 (centres undefined)	D3 antag -71
O=C(CN1CCc2ccccc2C1)Nc1ccc(F)cc1	none
O=C1c2cccc(O)c2C(=O)c2c(O)cccc21	none (no result: Nrf2 ARE act, D3 antag)
COc1cc(NC(=S)Nc2ccccn2)c(OC)cc1Cl	Nrf2 ARE act 3.98µM
COc1cc(N[C@@H](C)CCCN)c2ncccc2c1	none (no result: DRD3 agonist, Nrf2 ARE act, D3 antag)
C[N+]1(CC(=O)c2ccc3ccccc3c2)CCOCC1	none (no result: DRD3 agonist, Nrf2 ARE act, D3 antag)
O=C1CC[C@@H](C(=O)NCC2Cc3cc(Cl)cc(-c4ccc5[nH]ccc5c4)c3O2)N1 (some centres undefined)	none (no result: DRD3 agonist, Nrf2 ARE act, D3 antag)
O=C(NCc1nnc2n1CCN(Cc1cc(F)cc(F)c1)CC2)c1cccc(F)c1	none (no result: DRD3 agonist, Nrf2 ARE act, D3 antag)
NNC(=O)CN1C(=O)Nc2ccc(Br)cc2C1c1ccccc1 (centres undefined)	none
COc1cc(/C=C/CN2CCN(Cc3ccc(C)o3)C(CCO)C2)ccc1O (centres undefined)	D3 antag -61
COc1ccc(S(=O)(=O)c2cnc3ccc(Cl)cc3c2N2CCCCC2C)cc1 (centres undefined)	none (no result: D3 antag)
CCCCn1nnnc1C(c1ccccc1)N1CCCN(Cc2ccc(F)cc2)CC1 (centres undefined)	D3 antag -69.2 (no result: Glioma ERSR ind)
CCCCn1c(=O)c2oc3ccccc3c2n(Cc2cccc(C)c2)c1=O	none (no result: D3 antag)
Fc1ccc(-c2csc3ncnc(N4CCc5ccccc5C4)c23)cc1	DRD3 agonist 46
O=C(CSc1nc2ncccc2[nH]1)Nc1c(F)cc(F)cc1Br	D3 antag -58
Cc1ccc(CN2CCCC(C(=O)N3CCCC3)C2)cc1 (centres undefined)	none
O=C(CN1CCN(S(=O)(=O)N2CCCCC2)CC1)Nc1ccc(Br)cc1	none
CCN(c1ccccc1)S(=O)(=O)c1ccc(C(=O)NCC(=O)Nc2ccc(F)c(F)c2F)cc1	D3 antag -96.9
Cc1ccc2c(c1)ncc[n+]2CC(=O)c1ccc(F)cc1	none (no result: DRD3 agonist, Nrf2 ARE act, D3 antag)
Cn1cc(CN2CCC(C(=O)NC(c3ccc(F)cc3)c3ccc4ccccc4n3)CC2)c2ccccc21 (centres undefined)	D3 antag -58
Cc1ccc(C)c(-c2nnc(NC(=O)c3ccc([N+](=O)[O-])o3)o2)c1	Nrf2 ARE act 3.5µM
CN(C)CCCC1Sc2ccccc2Sc2ccccc21 (centres undefined)	D3 antag -69
Cc1c(/C=C/c2ccnc3ccccc23)ccc(N(C)C)c1C	none (no result: DRD3 agonist, Nrf2 ARE act, D3 antag)
O=C(/C=C/c1ccc(Cl)cc1)Nc1ccc(CN2CCOCC2)cc1	none
COC(=O)CN1C(c2cccc(Cl)c2)=Nc2ccc(Cl)cc2C1c1ccccc1 (centres undefined)	none
C1=C(c2ccc3c(c2)CN(Cc2cccn2-c2ncccn2)CCO3)Cc2ccccc21	none (no result: DRD3 agonist, Nrf2 ARE act, D3 antag)
Cc1ccc(-c2nc3c(C)cc(Br)cn3c2Cc2cccc(F)c2)cc1	D3 antag -57 (no result: Glioma ERSR ind)
CCS(=O)(=O)Nc1cc(C(=O)N2CCC[C@H]2CO)c2c(c1)nc(-c1ccccc1)n2C	none (no result: DRD3 agonist, Nrf2 ARE act, D3 antag)
CN(Cc1ccccc1)c1ccc(-c2nc(-c3ccncc3)no2)cc1[N+](=O)[O-]	DRD3 agonist 57.3 (no result: D3 antag)
O=C(C1CCC(Cn2c(=O)c3sccc3n(Cc3ccc(F)cc3)c2=O)CC1)N1CCOCC1 (centres undefined)	none (no result: D3 antag)
COC(=O)c1ccc(NC(=O)CSc2nc(=O)n(Cc3ccco3)c3c2CCC3)cc1	none (no result: D3 antag)
N/C(=N\OC(=O)c1ccc(Cl)c([N+](=O)[O-])c1)c1ccccc1	D3 antag -65
Cn1cc(CN2CCN(c3ccccc3)CC2)c2ccccc21	D3 antag -79
COc1ccc(N2C(=O)[C@@H]3C[C@H]2CN3Cc2cccn2-c2ccc(Cl)cn2)c(C)c1	none (no result: DRD3 agonist, Nrf2 ARE act, D3 antag)
CC(C)(C)SCCNC(=O)c1ccc(CN2CCc3ccccc3C2)cc1	D3 antag -74
CN1CC=C2C(C#N)=C(N)C(C#N)(C#N)[C@H](c3ccoc3)[C@H]2C1	none
O=c1c(O)c(-c2cc(O)c(O)c(O)c2)oc2cc(O)ccc12	none (no result: DRD3 agonist, Nrf2 ARE act, D3 antag)
CCCCC(=O)N(C)c1c(CC)nc2c(OCCC3CCCCC3)cccn12	D3 antag -71
NC(=O)c1cccn1Cc1ccccc1Cl	D3 antag -77
COc1ccc(OC)c2sc(NC(=O)CCS(=O)(=O)c3ccccc3)nc12	Nrf2 ARE act 5µM
CCCn1c(SCC(=O)Nc2cccc(C)n2)nc2c1c(=O)n(C)c(=O)n2C	none
OC1OC[C@@H](O)[C@@H](O)[C@@H]1O (some centres undefined)	none (no result: DRD3 agonist, Nrf2 ARE act, D3 antag)
Cc1ccc(CCNC(=O)c2cc3sccc3n2Cc2ccc(Cl)cc2)cc1	none (no result: D3 antag)
COc1cc(OC)nc(-n2ncc(Br)c(Br)c2=O)n1	Nrf2 ARE act inconclusive, D3 antag -86
CCc1cc(C(=O)Nc2cnn(Cc3ccccc3C)c2)no1	none (no result: D3 antag)
CCCOc1ccc(C(=O)NNC(=S)NC(=O)c2ccccc2)cc1	Glioma ERSR ind inconclusive
CC1(C(=O)Nc2ccc3c(c2)OCO3)CCN1C(=O)Cc1cccs1 (centres undefined)	D3 antag -102
CCOC(=O)C(=O)Nc1ccccc1C(=O)OCC	none
CC(C)NC(=O)C1CCCN(S(=O)(=O)c2cccc3nonc23)C1 (centres undefined)	none
CC1(C)CC(=O)c2cc(C(=O)NCCc3ccccc3)c(=O)[nH]c2C1	none (no result: DRD3 agonist, Nrf2 ARE act, D3 antag)
Nc1nc(N2CCN(Cc3ccccc3)CC2)n[nH]1	DRD3 agonist 51.2
CC(=O)c1c(C)[nH]c2ccc(OCC(O)CNCCc3ccccc3)cc12 (centres undefined)	none (no result: DRD3 agonist, Nrf2 ARE act, D3 antag)
Cc1ccc2oc(=O)c(/C=C(\O)c3cccs3)nc2c1	Nrf2 ARE act 15.8µM
Cc1cccc2c(=O)[nH]c3c(-c4nc(-c5ccc(Cl)cc5)cs4)c(O)cn3c12	none (no result: DRD3 agonist, Nrf2 ARE act, D3 antag)
CCC(C)NC(=O)CCCc1nnc2n(CC(C)C)c(=O)c3sccc3n12 (centres undefined)	none (no result: D3 antag)
Cc1cccc(NC(=O)[C@@H](CC(C)C)NC(=O)[C@@H]2Cc3ccccc3CN2)c1	none
